Assay results from PubChem BioAssay.
Activity calls are given as the source filed them.

Experiments:
[1] = test system: PRMT1 (protein arginine N-methyltransferase 1); assay: small molecules binding arginine methyltransferase PRMT1 – biochemical, small-molecule microarray, 635 nm fluorescence, primary screen (AID 1088); conditions: higher = more signal;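 further: binding of Prmt1 protein to compounds spotted on small-molecule microarray slides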
[2] = growth effects on S. cerevisiae YJM789 – YJM789 clinical isolate, OD600, 24 h, basal, primary screen (AID 1089); conditions: higher = more signal, called active from +8 up or from −8 down;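 further: growth of clinical yeast isolate S. cerevisiae YJM 789 seeded 1000 cells per well; test concentration not given here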
[3] = S. pombe growth modifiers, basal conditions – strain 972, OD600, 24 h, no modulator, primary screen (AID 1090);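 further: basal condition with compound alone and no growth modifier present; test concentration not given here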; conditions: S. pombe 972 growth, higher = more signal, called active from +8 up or from −8 down
[4] = budding yeast growth modifiers under rapamycin – strain BY4716, OD600, 96 h, primary screen (AID 1091); further: test concentration not given here; conditions: S. cerevisiae BY4716 + rapamycin, higher = more signal, called active from +8 up or from −8 down
[5] = target: Torsin-1A-interacting protein 2 (Homo sapiens) (UniProt Q8NFQ8); assay: small molecules binding lysate-expressed LULL1 – cell lysate, human LULL1 lysate, 635/667 nm fluorescence, primary screen (AID 1092); conditions: small-molecule microarray, hLULL1 lysate binding, 635 nm fluorescence; higher = more signal;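 further: probe is lysate of COS7 cells overexpressing human LULL1; score merges per-feature 667 nm fluorescence with signal-to-noise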
[6] = optical density change of DRC41 E. coli – strain DRC41, OD650, 24 h, E. coli filamentation project, primary screen (AID 1093);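 further: MC1000 strain lacking acrAB efflux and sulA so SOS filamentation is blocked; test concentration not given here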; conditions: E. coli DRC41 growth, higher = more signal, called active from +8 up or from −8 down
[7] = probe aLefty2 binding to arrayed compounds – biochemical, biotinylated probe, 635/667 nm fluorescence, primary screen (AID 1094); conditions: small-molecule microarray, higher = more signal;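 further: score merges spot fluorescence near 667 nm with spot signal-to-noise ratio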
[8] = test system: Noggin (protein binding on small-molecule microarray); assay: small molecules binding Noggin protein – biochemical, 635/667 nm fluorescence, primary screen (AID 1095); conditions: 635 nm fluorescence, higher = more signal;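 further: score merges 667 nm feature fluorescence with signal to noise over triplicate slides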
[9] = target: Neurogenic locus notch homolog protein 3 (Homo sapiens) (UniProt Q9UM47); assay: small molecules binding NOTCH3 protein – biochemical, 635/667 nm fluorescence, primary screen (AID 1096); conditions: small-molecule microarray, 635 nm fluorescence, higher = more signal
[10] = probe aEGFR binding to arrayed compounds – biochemical, biotinylated probe, 635/667 nm fluorescence, primary screen (AID 1097); conditions: small-molecule microarray, higher = more signal;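 further: probe is a biotinylated anti-EGFR antibody binding compounds printed on slides; score combines fluorescence near 667 nm and signal to noise of each spot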
[11] = test system: Plasmodium falciparum Sir2 (PF13_0152, Sir2A); assay: Plasmodium falciparum Sir2A binding compounds – biochemical, small-molecule microarray, 635 nm fluorescence, primary screen (AID 1098); conditions: fluorescence 635 nm, higher = more signal;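 further: score merges spot fluorescence intensity with its signal-to-noise ratio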
[12] = probe aDKK1 binding to arrayed compounds – biochemical, biotinylated probe, 635/667 nm fluorescence, primary screen (AID 1099); conditions: small-molecule microarray, higher = more signal;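 further: score merges 667nm spot fluorescence with signal to noise across triplicate slides; reference of the scale not given here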
[13] = probe aCHRDL2 binding to arrayed compounds – biochemical, biotinylated probe, 635/667 nm fluorescence, primary screen (AID 1100); conditions: small-molecule microarray, higher = more signal
[14] = change in splice reporter luminescence, either direction, cell-based, HEK293, spliceosome inhibition project, primary screen (AID 1101); conditions: HEK293 splicing luciferase reporter, 24 h, higher = more signal, called active from +8 up or from −8 down;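 further: HEK293 cells carrying a splicing-competent luciferase reporter gene; test concentration not given here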
[15] = target: Fibroblast growth factor 10 (Homo sapiens) (UniProt O15520); assay: compounds binding fibroblast growth factor 10 – biochemical, small-molecule microarray, 635 nm fluorescence, primary screen (AID 1102); conditions: FGF10 binding, fluorescence 635 nm, higher = more signal
[16] = test system: glycogen synthase kinase-3 (GSK3A per assay name; protocol says GSK3B); assay: compounds binding glycogen synthase kinase-3 – biochemical, small-molecule microarray, 635 nm fluorescence, GSK3A, primary screen (AID 1103); conditions: fluorescence 635 nm, higher = more signal; further: the record names both GSK3A and GSK3B
[17] = target: Epidermal growth factor receptor (Homo sapiens) (UniProt P00533); assay: compounds binding epidermal growth factor receptor – biochemical, small-molecule microarray, 635 nm fluorescence, primary screen (AID 1104); conditions: EGFR binding, higher = more signal;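 further: score merges 667 nm emission intensity with spot signal to noise over triplicate slides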
[18] = target: Follistatin-related protein 3 (Homo sapiens) (UniProt O95633); assay: compounds binding follistatin-related protein 3 – biochemical, small-molecule microarray, 635 nm fluorescence, primary screen (AID 1105); conditions: FSTL3 binding, higher = more signal;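 further: score merges emission near 667 nm and signal to noise per printed spot across three slides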
[19] = target: Dickkopf-related protein 1 (Homo sapiens) (UniProt O94907); assay: small molecules binding DKK1 protein – biochemical, small-molecule microarray, 635 nm fluorescence scan, primary screen (AID 1106); conditions: higher = more signal;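 further: score merges emission near 667 nm with signal to noise over three replicate slides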
[20] = test system: Inhibin beta A chain (activin A); assay: small molecules binding activin A – biochemical, small-molecule microarray, 635 nm fluorescence scan, primary screen (AID 1107); conditions: INHBA, higher = more signal;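 further: mouse activin A protein probed at 4.33 µg/mL on printed slides; score merges bound-protein fluorescence near 667 nm with spot signal-to-noise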

Chain of Torsin-1A-interacting protein 2 (Homo sapiens) (Q8NFQ8 whole entry, looked up): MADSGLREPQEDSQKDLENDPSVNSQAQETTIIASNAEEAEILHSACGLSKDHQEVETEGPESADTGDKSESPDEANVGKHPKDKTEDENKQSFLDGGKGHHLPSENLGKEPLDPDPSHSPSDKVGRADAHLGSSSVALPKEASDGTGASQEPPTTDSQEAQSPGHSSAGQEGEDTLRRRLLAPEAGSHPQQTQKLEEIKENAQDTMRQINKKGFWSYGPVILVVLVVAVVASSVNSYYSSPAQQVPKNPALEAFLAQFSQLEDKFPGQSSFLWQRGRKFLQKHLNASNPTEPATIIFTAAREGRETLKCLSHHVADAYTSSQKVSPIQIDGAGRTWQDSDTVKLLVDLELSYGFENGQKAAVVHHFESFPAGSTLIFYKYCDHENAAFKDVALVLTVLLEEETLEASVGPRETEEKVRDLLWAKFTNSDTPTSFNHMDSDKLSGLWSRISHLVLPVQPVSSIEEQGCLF
Chain of Dickkopf-related protein 1 (Homo sapiens) (O94907 whole entry, looked up): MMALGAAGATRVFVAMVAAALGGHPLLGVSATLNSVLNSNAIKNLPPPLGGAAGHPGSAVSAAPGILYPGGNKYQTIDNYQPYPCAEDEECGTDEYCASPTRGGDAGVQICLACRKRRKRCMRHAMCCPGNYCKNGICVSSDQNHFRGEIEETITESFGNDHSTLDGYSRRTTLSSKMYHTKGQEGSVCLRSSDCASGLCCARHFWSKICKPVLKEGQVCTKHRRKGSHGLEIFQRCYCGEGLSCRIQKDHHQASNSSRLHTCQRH
Chain of Epidermal growth factor receptor (Homo sapiens) (P00533 whole entry, looked up): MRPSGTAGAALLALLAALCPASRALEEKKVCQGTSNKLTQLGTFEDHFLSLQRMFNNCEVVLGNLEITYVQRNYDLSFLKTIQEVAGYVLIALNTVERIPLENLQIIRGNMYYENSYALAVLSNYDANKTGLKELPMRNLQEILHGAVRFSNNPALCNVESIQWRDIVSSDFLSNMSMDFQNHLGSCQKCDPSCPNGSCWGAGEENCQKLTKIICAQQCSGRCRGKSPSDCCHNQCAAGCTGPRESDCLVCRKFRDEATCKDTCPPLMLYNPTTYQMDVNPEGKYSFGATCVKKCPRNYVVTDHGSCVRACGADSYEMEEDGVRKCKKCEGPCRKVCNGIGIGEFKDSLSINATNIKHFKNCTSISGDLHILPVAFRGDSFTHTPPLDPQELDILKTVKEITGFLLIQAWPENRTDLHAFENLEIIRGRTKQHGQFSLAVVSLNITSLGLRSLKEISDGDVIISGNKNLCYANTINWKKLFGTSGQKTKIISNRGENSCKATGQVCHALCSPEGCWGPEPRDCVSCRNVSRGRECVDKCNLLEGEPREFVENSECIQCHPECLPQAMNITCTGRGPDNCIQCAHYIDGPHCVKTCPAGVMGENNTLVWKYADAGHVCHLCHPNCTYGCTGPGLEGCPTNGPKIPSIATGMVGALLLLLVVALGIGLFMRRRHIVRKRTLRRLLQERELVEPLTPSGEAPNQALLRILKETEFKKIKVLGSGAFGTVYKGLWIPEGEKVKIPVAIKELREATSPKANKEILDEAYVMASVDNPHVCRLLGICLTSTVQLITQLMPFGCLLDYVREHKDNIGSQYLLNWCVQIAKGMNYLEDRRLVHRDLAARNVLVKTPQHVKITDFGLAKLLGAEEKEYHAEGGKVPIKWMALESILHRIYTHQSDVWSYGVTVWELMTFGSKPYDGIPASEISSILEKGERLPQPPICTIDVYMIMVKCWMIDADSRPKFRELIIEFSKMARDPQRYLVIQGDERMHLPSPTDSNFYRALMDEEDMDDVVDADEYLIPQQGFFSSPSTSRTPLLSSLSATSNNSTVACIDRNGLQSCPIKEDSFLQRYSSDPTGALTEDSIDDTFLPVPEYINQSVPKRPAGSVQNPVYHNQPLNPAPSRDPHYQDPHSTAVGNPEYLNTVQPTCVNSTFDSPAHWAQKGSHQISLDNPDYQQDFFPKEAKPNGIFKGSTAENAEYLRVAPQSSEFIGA
Chain of Neurogenic locus notch homolog protein 3 (Homo sapiens) (Q9UM47 whole entry, looked up): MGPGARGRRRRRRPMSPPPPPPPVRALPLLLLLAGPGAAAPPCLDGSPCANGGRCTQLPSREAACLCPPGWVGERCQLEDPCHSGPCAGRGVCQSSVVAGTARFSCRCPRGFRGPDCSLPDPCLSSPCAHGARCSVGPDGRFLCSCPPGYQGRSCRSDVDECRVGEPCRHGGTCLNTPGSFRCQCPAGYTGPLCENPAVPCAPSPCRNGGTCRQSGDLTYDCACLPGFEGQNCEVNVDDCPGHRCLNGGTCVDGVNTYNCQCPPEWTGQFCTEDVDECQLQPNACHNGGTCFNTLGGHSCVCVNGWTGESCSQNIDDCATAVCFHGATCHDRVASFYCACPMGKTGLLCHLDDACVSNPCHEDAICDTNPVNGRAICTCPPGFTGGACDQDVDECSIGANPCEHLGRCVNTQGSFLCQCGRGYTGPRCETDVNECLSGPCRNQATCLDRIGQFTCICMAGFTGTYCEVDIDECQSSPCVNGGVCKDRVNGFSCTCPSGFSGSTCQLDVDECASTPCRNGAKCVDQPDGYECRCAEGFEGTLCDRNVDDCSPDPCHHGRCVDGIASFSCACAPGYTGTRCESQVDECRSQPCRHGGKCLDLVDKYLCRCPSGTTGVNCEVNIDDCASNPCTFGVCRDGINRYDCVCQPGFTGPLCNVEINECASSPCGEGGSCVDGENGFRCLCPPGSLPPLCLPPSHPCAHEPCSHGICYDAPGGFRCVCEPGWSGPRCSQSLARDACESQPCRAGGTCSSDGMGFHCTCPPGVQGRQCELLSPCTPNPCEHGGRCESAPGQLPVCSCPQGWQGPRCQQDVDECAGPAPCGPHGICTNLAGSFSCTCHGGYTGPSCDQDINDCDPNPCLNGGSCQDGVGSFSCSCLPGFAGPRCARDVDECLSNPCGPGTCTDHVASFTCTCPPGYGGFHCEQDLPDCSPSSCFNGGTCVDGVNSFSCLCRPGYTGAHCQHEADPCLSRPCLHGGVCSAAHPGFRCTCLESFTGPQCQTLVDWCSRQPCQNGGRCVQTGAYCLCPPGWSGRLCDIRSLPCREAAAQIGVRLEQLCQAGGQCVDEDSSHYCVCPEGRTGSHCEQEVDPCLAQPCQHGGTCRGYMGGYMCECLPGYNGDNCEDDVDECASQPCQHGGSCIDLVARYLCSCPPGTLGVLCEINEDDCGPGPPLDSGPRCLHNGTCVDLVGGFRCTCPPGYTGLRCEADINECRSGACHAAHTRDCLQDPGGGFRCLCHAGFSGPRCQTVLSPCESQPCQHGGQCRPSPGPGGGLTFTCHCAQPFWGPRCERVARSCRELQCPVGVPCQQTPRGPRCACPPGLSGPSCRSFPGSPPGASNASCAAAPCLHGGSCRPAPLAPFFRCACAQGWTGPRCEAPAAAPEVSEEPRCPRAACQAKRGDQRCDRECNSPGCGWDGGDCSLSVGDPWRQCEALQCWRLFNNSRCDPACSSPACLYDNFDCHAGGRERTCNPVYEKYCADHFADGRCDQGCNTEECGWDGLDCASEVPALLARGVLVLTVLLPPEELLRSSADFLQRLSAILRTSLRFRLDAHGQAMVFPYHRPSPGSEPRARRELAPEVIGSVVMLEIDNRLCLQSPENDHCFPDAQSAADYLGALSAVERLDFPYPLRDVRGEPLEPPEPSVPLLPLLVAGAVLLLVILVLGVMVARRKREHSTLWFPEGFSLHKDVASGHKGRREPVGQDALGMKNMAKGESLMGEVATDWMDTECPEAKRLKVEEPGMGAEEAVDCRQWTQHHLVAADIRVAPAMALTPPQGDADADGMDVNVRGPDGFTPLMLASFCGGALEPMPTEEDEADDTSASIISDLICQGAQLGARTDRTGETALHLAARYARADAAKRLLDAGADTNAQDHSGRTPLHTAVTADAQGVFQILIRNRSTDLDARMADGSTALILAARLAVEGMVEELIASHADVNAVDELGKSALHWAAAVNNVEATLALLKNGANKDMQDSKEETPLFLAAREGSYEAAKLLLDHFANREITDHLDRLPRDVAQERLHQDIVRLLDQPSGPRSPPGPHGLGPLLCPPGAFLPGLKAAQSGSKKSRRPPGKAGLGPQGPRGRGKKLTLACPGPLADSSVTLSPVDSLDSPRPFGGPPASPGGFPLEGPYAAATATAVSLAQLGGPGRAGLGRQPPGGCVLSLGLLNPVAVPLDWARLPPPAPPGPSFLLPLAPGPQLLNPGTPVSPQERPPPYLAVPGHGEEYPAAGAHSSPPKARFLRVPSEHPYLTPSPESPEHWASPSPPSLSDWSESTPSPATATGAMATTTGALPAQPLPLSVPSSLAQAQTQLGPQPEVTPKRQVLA
Chain of Fibroblast growth factor 10 (Homo sapiens) (O15520 whole entry, looked up): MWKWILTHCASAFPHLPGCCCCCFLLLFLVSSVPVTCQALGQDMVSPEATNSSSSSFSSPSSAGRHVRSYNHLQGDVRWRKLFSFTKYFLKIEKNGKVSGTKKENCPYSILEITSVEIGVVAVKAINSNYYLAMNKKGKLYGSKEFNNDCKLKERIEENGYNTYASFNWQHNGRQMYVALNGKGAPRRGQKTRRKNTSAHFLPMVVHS
Chain of Follistatin-related protein 3 (Homo sapiens) (O95633 whole entry, looked up): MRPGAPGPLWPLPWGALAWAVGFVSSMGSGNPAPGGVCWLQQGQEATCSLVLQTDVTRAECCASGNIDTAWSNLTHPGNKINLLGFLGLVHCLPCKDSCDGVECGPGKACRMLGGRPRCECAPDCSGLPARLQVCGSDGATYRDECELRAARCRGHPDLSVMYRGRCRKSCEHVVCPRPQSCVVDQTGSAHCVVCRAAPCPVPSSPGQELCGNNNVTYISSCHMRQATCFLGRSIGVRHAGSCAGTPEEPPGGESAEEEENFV

## O=C1C[C@@](C(=O)O)(c2ccc([N+](=O)[O-])cc2)[C@@H](c2ccc(CO)cc2)N1C1CCCCC1
[1]
  composite z-score: 1.54
[2]
  z-score: 1.24 (inactive)
[3]
  z-score: -1.36 (inactive)
[4]
  z-score: 1.05 (inactive)
[5]
  composite z-score: 3.12
[6]
  z-score: 0.397 (inactive)
[7]
  composite z-score: 0.0909
[8]
  composite z-score: 0.333
[9]
  composite z-score: 1.15
[10]
  composite z-score: -0.0409
[11]
  composite z-score: 0.869
[12]
  composite z-score: 0.366
[13]
  composite z-score: 0.495
[14]
  z-score: 0.185 (inactive)
[15]
  composite z-score: 0.869
[16]
  composite z-score: 0.582
[17]
  composite z-score: 0.369
[18]
  composite z-score: 1.1
[19]
  composite z-score: 0.649
[20]
  composite z-score: 0.633

## CC1CC/C=C\[C@H]2OC34C=CCN(Cc5ccccc5)C(=O)[C@H]3N(CCCCCCO)C(=O)[C@@H]4C2C(=O)O1 (stereo not given in full)
[1]
  composite z-score: 0.661
[2]
  z-score: -0.617 (inactive)
[3]
  z-score: -0.623 (inactive)
[4]
  z-score: -0.482 (inactive)
[5]
  composite z-score: 2.31
[6]
  z-score: 0.246 (inactive)
[7]
  composite z-score: -0.163
[8]
  composite z-score: -1.78
[9]
  composite z-score: -0.397
[10]
  composite z-score: -0.0773
[11]
  composite z-score: 0.954
[12]
  composite z-score: -0.0995
[13]
  composite z-score: 0.705
[14]
  z-score: 0.0368 (inactive)
[15]
  composite z-score: -0.965
[16]
  composite z-score: -0.587
[17]
  composite z-score: -1.28
[18]
  composite z-score: -1.01
[19]
  composite z-score: -1.49
[20]
  composite z-score: 0.0203

## C=CCNC(=O)[C@H]1[C@@H]2C(=O)O[C@@H](c3ccccc3)[C@@H](c3ccccc3)N2[C@@H](c2ccc(OCCO)cc2)[C@]12C(=O)Nc1ccc(C#CC3(O)CCCCCC3)cc12
[1]
  composite z-score: 1.53
[2]
  z-score: 2.3 (inactive)
[3]
  z-score: 1.42 (inactive)
[4]
  z-score: 5.09 (inactive)
[5]
  composite z-score: 2.11
[6]
  z-score: 1.61 (inactive)
[7]
  composite z-score: 0.323
[8]
  composite z-score: 1.4
[9]
  composite z-score: 1.08
[10]
  composite z-score: 0.0432
[11]
  composite z-score: 1.19
[12]
  composite z-score: 0.514
[13]
  composite z-score: 0.446
[14]
  z-score: -0.313 (inactive)
[15]
  composite z-score: 1.29
[16]
  composite z-score: 1.3
[17]
  composite z-score: 0.982
[18]
  composite z-score: 1.29
[19]
  composite z-score: 0.527
[20]
  composite z-score: 0.996

## COc1ccc(CCNC(=O)[C@@H]2c3ccccc3C(=O)N(Cc3ccccc3OC)[C@H]2c2ccc(CO)cc2)cc1
[1]
  composite z-score: 1.53
[2]
  z-score: -1.23 (inactive)
[3]
  z-score: 0.294 (inactive)
[4]
  z-score: -0.323 (inactive)
[5]
  composite z-score: 2.62
[6]
  z-score: -0.1 (inactive)
[7]
  composite z-score: -0.172
[8]
  composite z-score: 0.0564
[9]
  composite z-score: 0.852
[10]
  composite z-score: -0.105
[11]
  composite z-score: 1.1
[12]
  composite z-score: -0.381
[13]
  composite z-score: 0.508
[14]
  z-score: 0.295 (inactive)
[15]
  composite z-score: 0.454
[16]
  composite z-score: 0.931
[17]
  composite z-score: 0.0744
[18]
  composite z-score: 0.172
[19]
  composite z-score: 0.0163
[20]
  composite z-score: 0.414

## COC(=O)[C@@]1(Cc2ccccc2)[C@H]2c3cc(C(=O)N(C)C)n(CCSC(=N)N)c3C[C@H]2CN1C(=O)c1ccccc1
[1]
  composite z-score: 0.265
[2]
  z-score: 0.485 (inactive)
[3]
  z-score: 1.12 (inactive)
[4]
  z-score: 0.102 (inactive)
[5]
  composite z-score: 2.05
[6]
  z-score: -0.0906 (inactive)
[7]
  composite z-score: 0.169
[8]
  composite z-score: -0.699
[9]
  composite z-score: -0.0995
[10]
  composite z-score: -0.112
[11]
  composite z-score: 1.16
[12]
  composite z-score: 0.743
[13]
  composite z-score: 1
[14]
  z-score: 0.61 (inactive)
[15]
  composite z-score: -0.315
[16]
  composite z-score: -0.102
[17]
  composite z-score: -0.649
[18]
  composite z-score: -0.406
[19]
  composite z-score: -1.49
[20]
  composite z-score: 1.01

## Cc1ccc(S[C@]2(C(=O)NCCCN(C)C)CC(=O)N(C3Cc4ccccc4C3)[C@@H]2c2ccc(CO)cc2I)cc1
[1]
  composite z-score: 0.961
[2]
  z-score: -0.471 (inactive)
[3]
  z-score: -2.87 (inactive)
[4]
  z-score: 1.32 (inactive)
[5]
  composite z-score: 1.14
[6]
  z-score: -0.42 (inactive)
[7]
  composite z-score: -0.035
[8]
  composite z-score: -0.978
[9]
  composite z-score: -0.105
[10]
  composite z-score: -0.0828
[11]
  composite z-score: 1.58
[12]
  composite z-score: 0.182
[13]
  composite z-score: 0.932
[14]
  z-score: -1.53 (inactive)
[15]
  composite z-score: -0.795
[16]
  composite z-score: -0.719
[17]
  composite z-score: -0.487
[18]
  composite z-score: -0.335
[19]
  composite z-score: -0.976
[20]
  composite z-score: 0.794

## CN1C(=O)[C@@H]2[C@@H](CC(COc3ccccc3)=C3[C@@H](CCc4ccccc4)OB(O)C[C@@H]32)C1=O
[1]
  composite z-score: 0.359
[2]
  z-score: -0.973 (inactive)
[3]
  z-score: -0.793 (inactive)
[4]
  z-score: -0.862 (inactive)
[5]
  composite z-score: 0.384
[6]
  z-score: -0.372 (inactive)
[7]
  composite z-score: -0.205
[8]
  composite z-score: 0.231
[9]
  composite z-score: -0.138
[10]
  composite z-score: -0.15
[11]
  composite z-score: 1.11
[12]
  composite z-score: -0.003
[13]
  composite z-score: 0.0414
[14]
  z-score: 0.341 (inactive)
[15]
  composite z-score: 0.311
[16]
  composite z-score: -0.557
[17]
  composite z-score: -0.133
[18]
  composite z-score: 0.128
[19]
  composite z-score: 0.109
[20]
  composite z-score: 0.515

## CC1=C([C@H](O)CCc2ccccc2)[C@H](CO)n2c(=O)n(-c3ccccc3)c(=O)n2C1
[1]
  composite z-score: -0.0416
[2]
  z-score: -1.02 (inactive)
[3]
  z-score: -1.03 (inactive)
[4]
  z-score: -0.539 (inactive)
[5]
  composite z-score: -0.478
[6]
  z-score: 1.87 (inactive)
[7]
  composite z-score: -0.355
[8]
  composite z-score: 0.0865
[9]
  composite z-score: -0.696
[10]
  composite z-score: -0.211
[11]
  composite z-score: -0.385
[12]
  composite z-score: -0.204
[13]
  composite z-score: -0.48
[14]
  z-score: -1.04 (inactive)
[15]
  composite z-score: 0.233
[16]
  composite z-score: 0.196
[17]
  composite z-score: 0.167
[18]
  composite z-score: -0.0401
[19]
  composite z-score: 0.231
[20]
  composite z-score: 0.472

## COC(=O)[C@@]1(Cc2ccccc2)N=C(c2ccc(OCCCO)cc2)O[C@H]1c1ccccc1CN=[N+]=[N-]
[1]
  composite z-score: 1.55
[2]
  z-score: -0.605 (inactive)
[3]
  z-score: -0.129 (inactive)
[4]
  z-score: 29.9 (active)
[5]
  composite z-score: 2.27
[6]
  z-score: 1.62 (inactive)
[7]
  composite z-score: -0.0747
[8]
  composite z-score: 1.05
[9]
  composite z-score: 0.129
[10]
  composite z-score: 0.0267
[11]
  composite z-score: 1.61
[12]
  composite z-score: 0.287
[13]
  composite z-score: 0.652
[14]
  z-score: 12.9 (active)
[15]
  composite z-score: 0.722
[16]
  composite z-score: 0.893
[17]
  composite z-score: -0.0505
[18]
  composite z-score: 0.323
[19]
  composite z-score: 0.21
[20]
  composite z-score: 1.09

## COc1ccc([Si](C)(C)[C@@H]2[C@@H](CC(=O)N3CCC[C@H]3CO)O[C@]3(C(=O)N(Cc4cccc(N5CCCCC5=O)c4)c4ccccc43)[C@H]2C)cc1
[1]
  composite z-score: 1.57
[2]
  z-score: -0.965 (inactive)
[3]
  z-score: -0.388 (inactive)
[4]
  z-score: 0.1 (inactive)
[5]
  composite z-score: 1.89
[6]
  z-score: 0.807 (inactive)
[7]
  composite z-score: -0.183
[8]
  composite z-score: 0.894
[9]
  composite z-score: 0.625
[10]
  composite z-score: -0.0828
[11]
  composite z-score: 1.29
[12]
  composite z-score: -0.246
[13]
  composite z-score: -0.115
[14]
  z-score: 0.238 (inactive)
[15]
  composite z-score: 0.32
[16]
  composite z-score: 0.523
[17]
  composite z-score: 0.0941
[18]
  composite z-score: 0.747
[19]
  composite z-score: 0.414
[20]
  composite z-score: 0.27
